Drawing on PubChem BioAssay (NCI), this text covers growth for 13 molecules.

Common to all, as to assay: NCI-60 one-dose screen, 48 h (100 = growth as untreated, 0 = no growth, -100 = all killed)
Holding throughout (conditions): 10 µM unless noted

For assay [1], the system named is NCI-H23 lung.
Assay [2] relates to NCI-H322M lung.
Assay [3] has as its system HOP-62 NSCLC.
Assay [4] relates to NCI-H460 lung.
Assay [5] concerns HOP-92 NSCLC.
The subject of assay [6] is NCI-H522 lung.
Assay [7] has as its system A549/ATCC NSCLC.
The test system of assay [8] is 786-0 renal.
Assay [9] deals with COLO 205 colon.
In assay [10] the test system is DU-145 prostate.

Compounds without any hit were thinned out: in the full panel of roughly 83,000, 20% have a hit.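 A percent growth of 40 corresponds to 60% growth inhibition; 0 means no net growth; -100 means all cells died. Active threshold: below 10.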 Unmarked numbers belong to inactive results. The source made the active and inactive calls.

On to `CN1CCN(Cc2ccc(C(=O)Nc3cncc(C#Cc4cnc5cccnn45)c3)cc2C(F)(F)F)CC1`, for which the growth in [1] was 47.5%; in assay [2], 54.4%; in [3], 70.9%; in assay [4], 49.2%; in assay [5], 34.4%; in [6] it was 40.2%. The growth is 58.5% in [7], 57.2% in assay [8], 39.3% in assay [9] and 36.1% in [10].
Consider `Cn1c2c(c(=O)[nH]c1=O)NC1=C(C(=O)c3ccccc31)C1(C=C(O)c3ccccc31)N2` (stereo not given), for which the growth in assay [1] was 109%; in assay [2], 113%; in assay [3], 101%; in [4] it was 111%; in assay [5], 75.7%; in assay [6], 99.9%. Further, the growth is 102% in assay [7], 97.7% in [8], 121% in assay [9] and 89% in [10].
In the case of `Cc1ccc(S(=O)(=O)c2c(COC(=O)c3cccc(C)c3)c(-c3ccccc3)nn2C)cc1`, the growth was 94.5% in assay [1]; -4.7% (active) in assay [2]; 18.1% in assay [3]; 102% in assay [4]; 71.4% in assay [5]; -33.1% (active) in [6]. In addition, the growth in [7] was -32.7% (active); in assay [8], 106%; in assay [9] it was -95.9% (active); in [10] it was 116%.
Take `O=C(CCc1nnc2sc(-c3ccc(Cl)cc3Cl)nn12)c1nc2ncccc2[nH]1`: the growth in assay [1] was -40.7% (active); in assay [2], 11.7%; in assay [3] it was 2.87% (active); in [4], -66.8% (active); in assay [5] it was -62.1% (active); in assay [6], -47.9% (active). Moreover, the growth is 4.78% (active) in assay [7], -31.5% (active) in assay [8], -32.5% (active) in assay [9] and -7.95% (active) in assay [10].
For `CC(=S)NC(=O)C(=O)/C=C1/NC(=O)C(=O)S1`, the growth is 97.4% in assay [1]; 105% in [2]; 100% in assay [3]; 107% in [4]; 96.5% in assay [5]; 105% in [6]. In addition, the growth was 111% in [7], 103% in [8], 124% in assay [9] and 111% in assay [10].
As for `CCCN1C(=O)N(CCC)C2C1NN=c1s/c(=C3\C(=O)N(C(C)C)c4ccccc43)c(=O)n12` (stereo not given), the growth in assay [1] was 76%; in assay [2], 78%; in assay [3], 41.9%; in assay [4], 35.3%; in assay [5], 27.1%; in assay [6] it was 22.4%. The growth in assay [7] is 43.9%; in [8] it was -6.03% (active); in [9], 43.8%; in assay [10], 53.5%.
For the molecule `COc1ccc(-c2nnc(COc3ccc(C(=O)/C=C/c4ccco4)cc3)o2)cc1`, the growth in [1] was 92.1%; in [2] it was 86.6%; in [3], 75.8%; in [4], 78.5%; in assay [5], 88.4%; in [6], 91.8%. For the same molecule, the growth was 87% in assay [7], 50.9% in assay [8], 44.7% in assay [9] and 61.6% in [10].
With `O=C(O)CCC(=O)c1ccc(C2CCCCCC2)cc1`, the growth is 97.9% in assay [1]; 97.5% in assay [2]; 98.8% in assay [3]; 107% in assay [4]; 99.7% in assay [5]; 87.5% in assay [6]. Besides, the growth in assay [7] was 99.6%; in assay [8], 95.8%; in [9], 104%; in assay [10] it was 108%.
Take `COc1cc(C2C3=C(COC3=O)N(CCO)c3cc4c(cc32)OCCO4)cc(OC)c1O` (stereo not given): the growth in [1] is 35.8%; in [2] it was 51.6%; in [3], 32.9%; in assay [4], -3.84% (active); in [5], 85.3%; in [6], -23.4% (active). Besides, the growth in [7] was 52.8%; in [8] it was 19.8%; in assay [9], 18.2%; in [10], -8.77% (active).
In the case of `COc1ccc(-c2nc(N3CCN(C(=O)C4CCCCC4)CC3)c3c4c(sc3n2)CCCC4)cc1`, the growth is 44% in [1]; 43.1% in assay [2]; -84.5% (active) in [3]; -32.8% (active) in [4]; 44.8% in assay [5]; -23.9% (active) in assay [6]. Moreover, the growth in assay [7] is -36.3% (active); in assay [8], -78.4% (active); in [9], -38.5% (active); in assay [10] it was -21.9% (active).
On to `Cc1ccc(Cc2cnc(NC(=O)CN3C(=O)/C(=C\c4ccccc4)SC3=S)s2)cc1`, for which the growth was 103% in assay [1]; 109% in assay [2]; 109% in assay [3]; 103% in [4]; 113% in assay [5]; 94.7% in [6]. In addition, the growth in [7] is 103%; in [8], 105%; in [9], 116%; in assay [10], 111%.
On to `O=C(Nc1ccc(Cl)cc1)N1CCN(c2ccc3nncn3n2)CC1`, for which the growth in assay [1] was 77.2%; in assay [2] it was 29.8%; in [3], -11.4% (active); in assay [4], -27.3% (active); in assay [5], -21.8% (active); in [6], -45.1% (active). The growth is -12% (active) in assay [7], -85.9% (active) in assay [8], -81.2% (active) in assay [9] and 36% in [10].
`O=C(O)CCCN1C(=O)C2C3CCC(C3)C2C1=O` (stereo not given): the growth in assay [1] is 101%; in assay [2], 107%; in assay [3] it was 109%; in [4], 116%; in assay [5], 107%; in [6] it was 88%. Besides, the growth in assay [7] was 104%; in assay [8], 106%; in assay [9], 119%; in assay [10], 115%.
